Results on 40 compounds are retold here after PubChem BioAssay (Tox21).

“And” between values parts separate entries of the source, which are not always exact repeats. Equal entries are not always repeated. Results filed as inconclusive are left out. Where a call stands in place of a potency, no number is given. Where a structure was tested more than once in an assay, its records may differ in their call. The source made the active and inactive calls. Calls come from the whole dose curve.
Potency is the fitted concentration of half-maximal effect.

The target in the test is 5-hydroxytryptamine receptor 2A (Homo sapiens) (UniProt P28223). Briefly: 5-hydroxytryptamine receptor 2A (HTR2A) small molecule antagonists, cell-based qHTS assay (AID 1963586). Note: nearly all actives have a fitted effect of over 45% in size. The note with it: HTR2A-CHO cells, DOI-induced calcium flux, fluorescence; series mostly up to 61.5 µM. From the text: National Center for Advancing Translational Sciences [NCATS]
5-hydroxytryptamine receptor 2A (Homo sapiens), sequence (P28223 whole entry, looked up): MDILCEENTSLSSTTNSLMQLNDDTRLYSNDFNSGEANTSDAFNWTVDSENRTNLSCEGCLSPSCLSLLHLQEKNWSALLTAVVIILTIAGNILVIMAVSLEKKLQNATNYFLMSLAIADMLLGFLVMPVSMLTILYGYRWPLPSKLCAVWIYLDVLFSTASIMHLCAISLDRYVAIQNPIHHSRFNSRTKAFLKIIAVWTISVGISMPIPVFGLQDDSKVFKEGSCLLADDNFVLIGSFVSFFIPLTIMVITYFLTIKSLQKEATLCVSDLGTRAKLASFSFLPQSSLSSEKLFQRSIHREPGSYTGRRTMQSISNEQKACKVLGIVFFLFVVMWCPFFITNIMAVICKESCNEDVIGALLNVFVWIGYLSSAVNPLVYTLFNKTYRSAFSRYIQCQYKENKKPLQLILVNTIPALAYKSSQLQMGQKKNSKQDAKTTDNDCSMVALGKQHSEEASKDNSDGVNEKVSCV
Division of Preclinical Innovation [DPI]
U.S. Environmental Protection Agency [EPA]
National Institutes of Environmental Health Sciences [NIEHS]
National Toxicology Program [NTP]
U.S. Food and Drug Administration [FDA]
The HTR2A receptor is a subtype of the 5-HT2 receptor that belongs to the serotonin receptor family and is a G protein-coupled receptor (GPCR). The HTR2A-CHO cell line stably expressing human 5-hydroxytryptamine receptor 2A (HTR2A) can be used for screening antagonists of interactions between 5-HT2 and its ligands. The HTR2A-CHO calcium flux assay is a homogeneous fluorescence-based assay for detecting the intracellular calcium level using FDSS kinetic plate reader system.
Tox21 Assay Protocol Summary:
HTR2A-CHO cells were dispensed at 2000 cells/3uL/well in 1536-well black-clear bottom plates using a Multidrop Dispenser. After the assay plates were incubated at a 37 C/5% CO2 incubator for 18 h, 3 uL of Dye Loading Buffer was transferred to the assay plate by a Flying Reagent Dispenser. The assay plates were incubated at 37 C for 1h. For antagonist mode, 23 nL of compounds dissolved in DMSO, positive controls or DMSO only was transferred to the assay plate by a pin tool. After 5 min incubation at room temperature, 1.5 uL of 4-Iodo-2,5-dimethoxy-alpha-methylbenzeneethanamine hydrochloride (DOI) at 4nM was added to each well. The fluorescence intensity in the plates was measured using FDSS 7000EX kinetic plate reader for 3 min at 1 sec intervals.
On to `CON(C)C(=O)Nc1ccc(Cl)cc1`, for which the Potency result was “inactive”. The value for `C=CC1(C)OC(=O)N(c2cc(Cl)cc(Cl)c2)C1=O` (stereo not given) was “inactive”; that for `CCCC[N+]1(C)CCCCC1` was “inactive”; that for `[O-][Cl+]O` was “inactive”.

In the case of `CC(C)(C)C(=O)C(Cl)Cl`, the Potency result is “inactive”. The value for `Oc1ccc(Cl)c(Cl)c1` was “inactive”. Next, `CCOP(=S)(OCC)Oc1ccc2c(C)c(Cl)c(=O)oc2c1`: “inactive”; `c1ccc2c(c1)oc1ccccc12`: “inactive”; `CC(C)=CCN1CC[C@@]2(C)c3cc(O)ccc3C[C@@H]1[C@@H]2C`: “inactive”.

In the case of `CCCCC(CC)COC(=O)c1c(Br)c(Br)c(Br)c(Br)c1C(=O)OCC(CC)CCCC` (stereo not given), the Potency entry was “inactive”. The value for `CCOC(=O)N(C)N=O` was “inactive”. Next, `CC(C)(c1ccccc1)c1ccc(O)c(C(C)(C)c2ccccc2)c1`: “inactive”; `COc1ccc2c(c1OC)C(=O)O[C@@H]2[C@H]1c2cc3c(cc2CCN1C)OCO3`: “inactive”; `CNC(=S)S`: “inactive”. Next, `CC(=O)CCC(C)=O`: “inactive”; `OCCOc1ccccc1`: “inactive”. As for `CCCCCCCCCCCC[N+](C)(C)CCOc1ccccc1`, the Potency is 133 nM (active) and 46 nM (active).

Regarding `Clc1ccccc1Cl`, the Potency entry was “inactive”. As for `Brc1ccc(Oc2ccccc2)cc1`, the Potency entry is “inactive”. For `CCCCCCCCCCn1cc[n+](C)c1`, the Potency entry is “inactive”. As for `BrCCc1ccccc1`, the Potency entry is “inactive”. Next, `O=c1nc(O)n(Cl)c(=O)n1Cl`: “inactive”; `COP(=O)(CCC(=O)NCO)OC`: “inactive”. For the compound `[Cd+2].[Cl-].[Cl-]`, the Potency entry was “inactive”. For the compound `O=C(O)COc1ccccc1`, the Potency result was “inactive”. Next, `O=C(O)CCCOc1ccc(Cl)cc1Cl`: “inactive”. Next, `Clc1cccc(Cl)c1Cl`: “inactive”; `CCCC1COC(Cn2cncn2)(c2ccc(Cl)cc2Cl)O1` (stereo not given): “inactive”. As for `CC(C(=O)c1ccccc1)N(C)C` (stereo not given), the Potency result was “inactive”. The value for `CC1CCC(=O)O1` (stereo not given) was “inactive”; that for `CCC[N+]1(C)CCCCC1` was “inactive”; that for `CCN(CC)C(=O)C(C)Oc1cccc2ccccc12` (stereo not given) was “inactive”. For the compound `CC(C)(C1CCC(O)CC1)C1CCC(O)CC1` (stereo not given), the Potency entry was “inactive”.

For the compound `Nc1ccc(Oc2ccc(N)cc2)cc1`, the Potency entry was “inactive”. The value for `CS(=O)(=O)NC(=O)c1cc(Oc2ccc(C(F)(F)F)cc2Cl)ccc1[N+](=O)[O-]` was “inactive”; that for `O=C(O)COc1ccc(Cl)cc1Cl` was “inactive”. The value for `CCOP(=S)(OCC)SCSC(C)(C)C` was “inactive”; that for `Oc1c(Cl)c(Cl)c(Cl)c(Cl)c1Cl` was 23.2 µM (active) and inactive. `OC[C@@H](O)[C@H]1O[C@@H]2O[C@H](C(Cl)(Cl)Cl)O[C@@H]2[C@H]1O`: the Potency entry was “inactive”. The value for `CCCCN=C=O` was “inactive”.
